Results on one compound are retold here after PubChem BioAssay (NCATS).

Test [1] is described as follows: AP1 Signaling Pathway (AID 357; active = well fitted curve in either direction with a large enough effect, not every such curve was filed as active;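 note: ME-180 reporter cells stimulated with EGF at its EC50 level; % is set by controls: 0 for no effect and ±100 for the full control effect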). Conditions: ME-180 AP-1-bla reporter, EGF-induced, beta-lactamase ratio, 5 h; at 38 µM (top of the series). Put shortly:
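In this screen, ME-180 cells in Opti-MEM with 0.5% dialyzed FBS received EC50 EGF and compound titrations for 5 h. AP-1 reporter beta-lactamase was detected via CCF4 ratio, giving AC50 for positive and negative modulators.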

Test [2] deals with Cytochrome P450 1A2 (Homo sapiens) (UniProt P05177). Put plainly: p450-cyp1a2 (AID 410; calls by dose curve;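 note: -100% = full effect of reference inhibitor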). The method, boiled down:
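Luminescent readout of luciferin formed from Luciferin-ME by human CYP1A2; data normalized against complete inhibition by 57 uM furafylline. Enzyme 20nM, substrate 100uM at Km, 100mM KPO4 buffer, 60 min reaction at room temperature.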

Test [3] is described as follows: NFAT Signaling Pathway (AID 444; active = well fitted curve in either direction with a large enough effect, not every such curve was filed as active;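 note: carbachol stimulus at about its EC50 of 1 µM final; % is set by controls: 0 for no effect and ±100 for the full control effect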). Particulars: Jurkat NFAT-bla M1, carbachol, beta-lactamase ratio, 5 h; at 38 µM (top of the series). The method, boiled down:
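Jurkat cells with NFAT-driven β-lactamase reporter and co-expressed M1 receptor, stimulated with carbachol (final 1 uM, ~EC50), compound titration, 5 h at 37 °C. CCF4 loaded 1 h at RT; 460/530 nm ratio gave %activity and AC50.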

A short description of test [4]: Stat Signaling Pathway (AID 446; active = well fitted curve in either direction with a large enough effect, not every such curve was filed as active;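 note: ME-180 cervical cancer cells given 40 pM IL-6 alongside compound; SIE-controlled beta-lactamase reporter measured as 460/530 nm FRET emission ratio; % is set by controls: 0 for no effect and ±100 for the full control effect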). Particulars: ME-180 SIE beta-lactamase reporter, IL-6 stimulated, 5 h; at 38 µM (top of the series). The method, boiled down:
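Screening format detects activators and inhibitors alike: ME-180 SIE-bla cells stimulated at 40 pM IL-6 for 5 hrs with compound, then dual-emission beta-lactamase read at 405 nm excitation.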

Test [5] has as its target Glucocorticoid receptor (Homo sapiens) (UniProt P04150). Put plainly: GR-GFP Redistribution (AID 450;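 active = compounds whose dose series gives a full or clear partial fitted curve of increased nuclear translocation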; note: potency is the fitted concentration of half-maximal effect). Particulars: U2OS GR-GFP nuclear translocation, laser cytometry, 2 h.
For test [6] the target is unchanged. Put plainly: GR-EFC Redistribution (AID 451; calls by dose curve; note: potency is the fitted concentration of half-maximal effect). Conditions: CHO-K1 GR-EFC translocation, beta-gal luminescence, 2 h. The method, boiled down: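 CHO-K1 cells expressing nuclear EA and GR-ED fragments of b-gal; compounds titrated up to 46 uM final, 2 h at 37 C. GR nuclear translocation read as complemented b-gal luminescence after 1 h RT detection.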
The target in test [7] is Mitogen-activated protein kinase 10 (Mus musculus) (UniProt Q61831). Put plainly: JNK3 AlphaScreen Assay (AID 530; active = well fitted curve in either direction with a large enough effect, not every such curve was filed as active;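 note: kinase came from lysate of stimulated human HepG2 cells; signal reports phosphorylation of biotinylated GST-cJun 1-79 at Ser73 with 10 µM ATP; % is set by controls: 0 for no effect and ±100 for the full control effect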). Put shortly:
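Pre-activated (IL-1β/TNFα) JNK3 in HepG2 lysates phosphorylates biotin-GST-cJun(1-79), 10 uM ATP; anti-phospho-cJun(Ser73) AlphaScreen read at room temperature, pH 7.6 Tris buffer. Compounds pre-incubated 15 min as titrations.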
In general terms: Bead proximity is the source of the signal in Alpha formats.

Test [8] has as its target 3',5'-cyclic-AMP phosphodiesterase 4B (Homo sapiens) (UniProt Q07343). Put plainly: qHTS Assay for Inhibitors of PDE-IV (AID 607; active = well fitted activation curve with a large enough effect in the main read-out, with a control signal flat, not every such curve was filed as active; note: % of control where 0% means no effect). The method, boiled down:
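The readout is membrane depolarisation from a cAMP-sensing CNG channel, detected with a potential dye at ex 535/em 590. Cells were HEK293-derived (endogenous PDE-IV) at 1000 cells/well, titrated up to 22.9 uM final.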
In general terms: Quantitative high-throughput screening tests each substance at several concentrations.

Test [9] has as its target Guanine nucleotide-binding protein G(i) subunit alpha-1 (Homo sapiens) (UniProt P63096). Put plainly: qHTS Assay for Inhibitors of RGS12 GoLoco Motif Activity (Green Fluorophore) (AID 879).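 Note: 0% = labeled peptide with Gαi1 and full inhibition = labeled peptide alone without protein; negative values mean loss of peptide binding seen as reduced polarization.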 The method, boiled down:
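Fluorescence polarization assay: 50 nM Gαi1 with 10 nM FITC-labeled RGS12 GoLoco peptide in 10 mM Tris pH 7.5, 150 mM NaCl, 0.1 mM GDP, 0.05% NP40, 10 min at room temperature with compound.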

For test [10], the target named is Cytochrome P450 2C9 (Homo sapiens) (UniProt P11712). Put plainly: qHTS Assay for Inhibitors and Substrates of Cytochrome P450 2C9 (AID 883). Note: % is set by controls: 0 for no effect and ±100 for the full control effect; nearly all actives have a fitted effect of over 60% in size. The method, boiled down: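 Signal: luciferase luminescence reporting luciferin produced by CYP2C9. Conditions: 10nM enzyme, Luciferin-H 100uM at KM, 25mM KPO4, 37C, 60 min NADPH-driven reaction. Reference: 57uM sulphaphenazole as 100% inhibition.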

A short description of test [11]: qHTS Assay for Identification of Small Molecule Agonists for Thrombopoietin (TPO) Signaling Pathway (AID 917). Note: % is set by controls: 0 for no effect and ±100 for the full control effect. The method, boiled down: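 Murine Ba/F3 cells expressing human TPO receptor and GPIIb-promoter luciferase, IL-3-starved overnight, given compound plus TPO at 26 pM (EC50). After 24 h at 37 C, 5% CO2, luminescence read.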
Test [12] has as its target Pyruvate kinase (Leishmania mexicana) (UniProt Q27686). Put plainly: qHTS Validation Assay for Inhibitors of Leishmania Mexicana Pyruvate Kinase (AID 945).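 Note: 0% = DMSO only neutral control wells.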 The method, boiled down:
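Eight-point qHTS titrations in triplicate, data normalized to DMSO neutral control. Reaction: 0.2 nM LmPYK E451W mutant, 0.5 mM PEP, 0.1 mM ADP, 7 mM MgCl2, pH 7.2, one hour at room temperature; luminescent ATP detection.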

Test [13] has as its target Pyruvate kinase PKM (Homo sapiens) (UniProt P14618). Put plainly: qHTS Assay for Activators of Human Muscle Pyruvate Kinase (AID 954; active = well fitted curve in the direction sought with a large enough effect, not every such curve was filed as active;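 note: 0% = uninhibited enzyme and -100% = no enzyme or full thiadiazolimine inhibition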). Put shortly: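 Reaction: 0.1 nM purified PKM2 with 0.5 mM phosphoenolpyruvate and 0.1 mM ADP, room temperature, 1 h. Readout: luciferase-based ATP luminescence after stop reagent. Activators judged against a 0.3 nM enzyme column.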
Test [14] has as its target Alpha-galactosidase A (Homo sapiens) (UniProt P06280). Put plainly: Counterscreen for Glucocerebrosidase Inhibitors: qHTS Assay for Human alpha-Galactosidase at pH 4.5 (AID 992). Note: 0% is about no effect. Put shortly: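 Concentration-response curves (0.7 nM to 77 uM final) were modeled with the Hill equation to give AC50. Reactions: 2 nM enzyme, 80 uM fluorogenic alpha-galactoside, pH 4.5 citric acid buffer, 20 min, room temperature.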
Background: Counterscreens check selectivity or assay interference.

The nature of test [15]: Validation of Assay for Modulators of Lamin A Splicing (AID 1459; active = well fitted curve in the direction sought with a large enough effect in the signal ratio; the % refers to the signal ratio;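 note: cells exposed to compound for two days before reading; 0% is about no effect; ratio rise marks activators and ratio drop marks inhibitors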). The method, boiled down:
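S3 HeLa stably expressing lamin A-EGFP splicing minigene and DsRed2, 600 cells/well in Opti-MEM with 2% FBS, treated 48 h at 37C; laser-scanning cytometry gives GFP/RFP total intensity ratio; ancitabine positive control, 0.5% DMSO vehicle.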

A short description of test [16]: Counterscreen for APE1 Inhibitors: Fluorescent Dye Displacement Validation Assay (AID 1707).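 Note: plate controls were ThO with dsDNA and no compound for no effect and ThO without dsDNA for full effect.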 The method, boiled down: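 Assay buffer: Tris-HCl pH7.5 with 50mM NaCl, 2 mM MgCl2, 0.01% Tween-20. Dye 250 nM, duplex 50 nM final. Readout: decrease in ThO endpoint fluorescence, 480 nm excitation, 540 nm emission.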
Test [17] addresses Endonuclease 4 (Escherichia coli (strain K12)) (UniProt P0A6C1). Put plainly: Counterscreen for APE1 Inhibitors: qHTS Validation Assay for Inhibitors of Endonuclease IV (AID 1708). Note: % is set by controls: 0 for no effect and ±100 for the full control effect. Put shortly:
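E. coli EndoIV at 2 nM final, preincubated 15 min at room temperature with compound, then 50 nM TAMRA/BHQ-2 THF abasic-site duplex added. Buffer: 50 mM Tris-HCl pH 7.5, 50 mM NaCl, 2 mM MgCl2, 1 mM DTT, 0.01% Tween-20. Kinetic fluorescence increase, third minus first read.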

Test [18] is described as follows: qHTS for differential inhibitors of proliferation of Plasmodium falciparum line 7G8 (AID 1815).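 Note: potency is the fitted concentration of half-maximal effect; parasite growth measured after three days of incubation.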

Each structure is given as a SMILES string. Unmarked numbers belong to inactive results. Results filed as inconclusive are left out. The source made the active and inactive calls. Unless noted, calls come from the whole dose curve; as a rule, active = well fitted curve in the direction sought with a large enough effect; inconclusive = small, poorly fitted or top-dose-only effect, or another doubt; inactive = no such curve, though single readings can be large; an effect the other way counts as inactive or inconclusive. Some results are limits rather than exact numbers.

Chain of Glucocorticoid receptor (Homo sapiens) (P04150 whole entry, looked up, the tested form may be a part): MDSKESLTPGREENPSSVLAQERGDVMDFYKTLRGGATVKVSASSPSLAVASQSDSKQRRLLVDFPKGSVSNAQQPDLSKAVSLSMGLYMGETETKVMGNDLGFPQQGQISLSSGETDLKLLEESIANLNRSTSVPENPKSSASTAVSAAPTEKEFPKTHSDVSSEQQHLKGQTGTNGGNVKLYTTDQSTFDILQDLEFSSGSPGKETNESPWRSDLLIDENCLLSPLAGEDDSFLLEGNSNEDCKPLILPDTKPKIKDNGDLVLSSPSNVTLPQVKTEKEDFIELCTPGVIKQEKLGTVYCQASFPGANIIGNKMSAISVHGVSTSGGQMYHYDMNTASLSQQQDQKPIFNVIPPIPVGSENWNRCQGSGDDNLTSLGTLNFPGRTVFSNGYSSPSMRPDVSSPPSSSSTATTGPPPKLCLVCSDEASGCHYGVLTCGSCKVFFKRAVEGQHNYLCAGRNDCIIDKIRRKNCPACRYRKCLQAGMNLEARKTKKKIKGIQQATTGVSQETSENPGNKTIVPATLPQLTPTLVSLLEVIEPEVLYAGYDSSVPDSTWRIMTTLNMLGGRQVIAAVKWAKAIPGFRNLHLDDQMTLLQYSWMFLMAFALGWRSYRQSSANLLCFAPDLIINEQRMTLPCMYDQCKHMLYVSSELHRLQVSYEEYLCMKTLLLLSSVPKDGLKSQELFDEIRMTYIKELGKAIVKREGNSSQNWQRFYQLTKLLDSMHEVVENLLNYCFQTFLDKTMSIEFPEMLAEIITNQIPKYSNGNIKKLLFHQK
Chain of Cytochrome P450 1A2 (Homo sapiens) (P05177 whole entry, looked up): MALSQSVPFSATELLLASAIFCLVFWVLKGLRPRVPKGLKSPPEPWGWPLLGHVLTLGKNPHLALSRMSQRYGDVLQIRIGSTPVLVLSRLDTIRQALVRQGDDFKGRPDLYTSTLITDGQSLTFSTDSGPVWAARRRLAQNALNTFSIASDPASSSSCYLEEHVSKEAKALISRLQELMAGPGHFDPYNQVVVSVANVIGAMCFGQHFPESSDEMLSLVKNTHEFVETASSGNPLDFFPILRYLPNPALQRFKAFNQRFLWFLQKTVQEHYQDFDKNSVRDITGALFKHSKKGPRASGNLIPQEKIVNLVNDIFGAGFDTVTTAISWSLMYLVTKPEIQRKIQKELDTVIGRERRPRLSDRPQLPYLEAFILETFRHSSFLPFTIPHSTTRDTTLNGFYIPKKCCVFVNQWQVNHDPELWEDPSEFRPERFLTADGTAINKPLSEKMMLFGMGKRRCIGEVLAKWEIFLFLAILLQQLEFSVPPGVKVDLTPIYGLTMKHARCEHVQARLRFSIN
Chain of 3',5'-cyclic-AMP phosphodiesterase 4B (Homo sapiens) (Q07343 whole entry, looked up): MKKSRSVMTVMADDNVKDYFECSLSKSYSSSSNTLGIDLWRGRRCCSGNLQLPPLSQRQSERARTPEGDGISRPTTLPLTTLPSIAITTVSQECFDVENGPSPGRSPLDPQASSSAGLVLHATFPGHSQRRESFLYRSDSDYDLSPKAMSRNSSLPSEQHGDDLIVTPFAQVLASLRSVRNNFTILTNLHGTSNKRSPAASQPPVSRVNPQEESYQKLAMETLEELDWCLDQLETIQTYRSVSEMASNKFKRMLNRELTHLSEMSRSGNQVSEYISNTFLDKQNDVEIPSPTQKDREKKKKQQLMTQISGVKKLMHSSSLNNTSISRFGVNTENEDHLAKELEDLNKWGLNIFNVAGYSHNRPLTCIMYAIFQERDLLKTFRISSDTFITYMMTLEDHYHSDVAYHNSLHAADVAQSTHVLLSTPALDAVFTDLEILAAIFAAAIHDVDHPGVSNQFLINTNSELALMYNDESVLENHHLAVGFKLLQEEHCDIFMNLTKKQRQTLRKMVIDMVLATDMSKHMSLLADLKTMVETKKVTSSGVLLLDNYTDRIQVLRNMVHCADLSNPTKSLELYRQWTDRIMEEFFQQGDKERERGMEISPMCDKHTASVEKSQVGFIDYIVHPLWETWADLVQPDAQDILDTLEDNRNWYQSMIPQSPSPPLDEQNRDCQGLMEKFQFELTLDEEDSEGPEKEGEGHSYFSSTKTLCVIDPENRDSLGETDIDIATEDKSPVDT
Chain of Cytochrome P450 2C9 (Homo sapiens) (P11712 whole entry, looked up): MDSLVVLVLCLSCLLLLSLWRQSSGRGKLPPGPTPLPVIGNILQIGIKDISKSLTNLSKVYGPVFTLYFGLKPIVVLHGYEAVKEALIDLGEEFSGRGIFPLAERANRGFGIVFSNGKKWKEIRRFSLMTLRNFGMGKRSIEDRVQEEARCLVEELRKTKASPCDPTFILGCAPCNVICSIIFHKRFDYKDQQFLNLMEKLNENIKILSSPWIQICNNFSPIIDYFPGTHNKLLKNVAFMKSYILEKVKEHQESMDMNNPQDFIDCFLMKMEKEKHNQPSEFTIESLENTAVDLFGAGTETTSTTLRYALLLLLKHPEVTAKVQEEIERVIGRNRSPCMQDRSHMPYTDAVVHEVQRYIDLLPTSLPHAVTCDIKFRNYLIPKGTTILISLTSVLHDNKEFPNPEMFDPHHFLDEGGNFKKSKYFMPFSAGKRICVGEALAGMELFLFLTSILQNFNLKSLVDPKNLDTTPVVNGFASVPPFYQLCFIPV
Chain of Guanine nucleotide-binding protein G(i) subunit alpha-1 (Homo sapiens) (P63096 whole entry, looked up): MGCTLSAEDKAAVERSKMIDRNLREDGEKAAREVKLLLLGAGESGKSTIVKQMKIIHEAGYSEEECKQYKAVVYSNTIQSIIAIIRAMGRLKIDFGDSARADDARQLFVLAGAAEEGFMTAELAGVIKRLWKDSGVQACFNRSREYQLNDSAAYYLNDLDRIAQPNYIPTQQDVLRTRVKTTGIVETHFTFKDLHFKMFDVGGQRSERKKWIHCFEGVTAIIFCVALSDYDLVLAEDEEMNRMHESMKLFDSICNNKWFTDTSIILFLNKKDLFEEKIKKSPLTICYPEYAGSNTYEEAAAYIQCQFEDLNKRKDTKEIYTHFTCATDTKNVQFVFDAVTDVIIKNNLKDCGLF
Chain of Alpha-galactosidase A (Homo sapiens) (P06280 whole entry, looked up): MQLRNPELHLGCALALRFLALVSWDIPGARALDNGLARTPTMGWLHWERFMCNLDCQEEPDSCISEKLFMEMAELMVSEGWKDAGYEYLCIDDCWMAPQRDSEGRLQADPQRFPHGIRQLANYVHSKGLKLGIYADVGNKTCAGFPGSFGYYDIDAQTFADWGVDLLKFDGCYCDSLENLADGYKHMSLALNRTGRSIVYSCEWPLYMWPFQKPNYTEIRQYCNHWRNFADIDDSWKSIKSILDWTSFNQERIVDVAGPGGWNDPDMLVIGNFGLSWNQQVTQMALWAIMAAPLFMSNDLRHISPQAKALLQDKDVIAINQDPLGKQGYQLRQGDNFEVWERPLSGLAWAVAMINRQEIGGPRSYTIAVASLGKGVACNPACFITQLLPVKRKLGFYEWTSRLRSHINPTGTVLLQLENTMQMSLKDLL
Chain of Pyruvate kinase (Leishmania mexicana) (Q27686 2-499 E452W): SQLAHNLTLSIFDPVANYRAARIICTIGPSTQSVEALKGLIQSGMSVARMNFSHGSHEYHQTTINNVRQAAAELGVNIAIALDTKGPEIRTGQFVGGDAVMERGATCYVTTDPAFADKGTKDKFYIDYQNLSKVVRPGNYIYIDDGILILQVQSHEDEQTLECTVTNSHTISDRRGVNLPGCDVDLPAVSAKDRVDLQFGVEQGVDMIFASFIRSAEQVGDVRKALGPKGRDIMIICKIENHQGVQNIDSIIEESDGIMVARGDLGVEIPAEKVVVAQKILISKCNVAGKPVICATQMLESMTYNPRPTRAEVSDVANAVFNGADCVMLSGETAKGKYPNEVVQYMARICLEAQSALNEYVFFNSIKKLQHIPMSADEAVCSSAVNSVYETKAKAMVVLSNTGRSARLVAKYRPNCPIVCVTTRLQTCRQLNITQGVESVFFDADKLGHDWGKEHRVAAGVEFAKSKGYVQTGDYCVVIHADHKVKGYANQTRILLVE
Chain of Pyruvate kinase PKM (Homo sapiens) (P14618 whole entry, looked up): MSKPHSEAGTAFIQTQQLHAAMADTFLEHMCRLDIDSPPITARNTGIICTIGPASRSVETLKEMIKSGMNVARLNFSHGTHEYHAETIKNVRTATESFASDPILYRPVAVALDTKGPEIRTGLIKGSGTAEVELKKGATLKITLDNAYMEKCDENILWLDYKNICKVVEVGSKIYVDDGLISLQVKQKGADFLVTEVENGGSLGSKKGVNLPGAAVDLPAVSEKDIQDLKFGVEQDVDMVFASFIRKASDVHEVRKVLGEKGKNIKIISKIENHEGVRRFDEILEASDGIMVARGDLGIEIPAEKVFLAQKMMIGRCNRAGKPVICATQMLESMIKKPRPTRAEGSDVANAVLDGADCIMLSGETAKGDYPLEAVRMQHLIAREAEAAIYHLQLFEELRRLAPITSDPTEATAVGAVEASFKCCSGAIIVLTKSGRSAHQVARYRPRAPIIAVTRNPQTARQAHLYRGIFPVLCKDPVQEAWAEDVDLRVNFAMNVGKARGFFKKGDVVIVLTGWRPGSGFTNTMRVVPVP

Turning to `COc1[nH]c2ccc(F)cc2c1C(=O)OCC1CCN(CCNS(C)(=O)=O)CC1`, the activity change, negative = inhibition in test [1] was 1.52%; in test [3], 0.0444%. Moreover, the Potency result in test [2], in [7], in test [8], in [10], in test [11] and in [12] was “inactive” each time. Also, the Potency result in test [16] and in test [17] was “inactive” each time. In addition, the activity, negative = inhibition in test [4] is 16.9%. For the same compound, the Potency is over 46 µM in test [5], over 46 µM in test [6] and 7.94 µM (active) in [18]. Further, the compound was called inactive in test [9], in test [13], in [14] and in test [15].
